Test results: the supplement of paper PMC10105736
Values without a mark were called inactive.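 Rule for the calls: active = MAPPIT score above the 99th percentile of random reference set scores in the same batch; inactive = at or below it.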

Experiments:
Test in all cases: MAPPIT interaction score (arbitrary units); higher = stronger binary interaction signal, active = hit call of the paper
ihog = details: pair source set: Lit-BM-16
kappaB-Ras = details: MAPPIT configuration: N-N; pair source set: DPIM
htl = details: MAPPIT configuration: N-N; pair source set: RRS
hid = details: pair source set: RRS
laza = details: MAPPIT configuration: N-N; pair source set: screen_2
jvl = details: pair source set: RRS
isoQC = details: MAPPIT configuration: N-N; pair source set: DPIM
ix = details: pair source set: Lit-BM-16
l(3)neo38 = details: MAPPIT configuration: N-N; pair source set: Lit-BS-16
lwr = details: MAPPIT configuration: N-N; pair source set: Curagen_low_conf
lola = details: pair source set: RRS
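Note: HEK293T cells with Epo stimulation, STAT-responsive firefly luciferase reporter, fold induction versus unstimulated cells divided by the larger fold induction of two negative controls lacking either bait or prey.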

B1: ihog (protein)
chain: MTLLTSSLLLFSLLTSRLEAIPVLEKSPAHPAHSAHPAHPAHPAHPAHPSPGVRILRAPESLVAPLGDEVVLECETSLQPERFEWSHRSSRSPGAGFKYLKTGTAKANVSQEAAISRLRVLVRPDTLGEYRCVGWFGPLVVTSTIARLELASTSLVDAQESESPLQWRVSAGNSVLWSCGQQVQSNPSASWSYYRNGVEIKPEFIGTNGNLFLSNVSSESSGSYSCQATNPASGERIQLPGSLQLQVTPEQRSESKSPHLLRGQPSSQEITIREGSSLLLLCPGVGSPPPTVVWSSPDVVGAVKNKRSKVFGHALEISNTRVNDAGTYICFQDNGVRPALEHYIKVHVEQPPQIVRPPWADLTNEGDRLKLECKATGVPTPEIYWLLNGHSSIDDSEAELSNNFLILHSVLKRHAGYVQCFARNRLGEHSAGTLLQVNPKQIQEPRESGGTHRPKPNQGSRQKQMYPPTPPNVTRLSDESVMLRWMVPRNDGLPIVIFKVQYRMVGKRKNWQTTNDNIPYGKPKWNSELGKSFTASVTDLKPQHTYRFRILAVYSNNDNKESNTSAKFYLQPGAALDPMPVPELLEIEEYSETAVVLHWSLASDADEHLITGYYAYYRPSSSAGEYFKATIEGAHARSFKIAPLETATMYEFKLQSFSAASASEFSALKQGRTQRPKTSTTEEPTLQMGDRDTTTPSHNETFNMSPMLTGTIGGGAVLILLLISTCFCVCRRRNSRSRGNNPNKPRMAELRDDFVPLGNCSPTKQRQRTRHIHITLNPLAQQQQQALEEKNDTDQDAPYYQRPSSYDYDPTLRRMSSSSLRRSQRTLERAGGSNGSNNGNNNNLNQSAEAGSIENPGKPGRVLMKRPRLSSRSENLSSGSLNSVGV
ihog; MAPPIT configuration: N-C
  MAPPIT interaction score: -0.576
ihog; MAPPIT configuration: N-N
  MAPPIT interaction score: -0.268

B2: Cp1 (protein)
chain: MNHLGVFETRFRPRTRHKSQRAQLIPEQITMRTAVLLPLLALLAVAQAVSFADVVMEEWHTFKLEHRKNYQDETEERFRLKIFNENKHKIAKHNQRFAEGKVSFKLAVNKYADLLHHEFRQLMNGFNYTLHKQLRAADESFKGVTFISPAHVTLPKSVDWRTKGAVTAVKDQGHCGSCWAFSSTGALEGQHFRKSGVLVSLSEQNLVDCSTKYGNNGCNGGLMDNAFRYIKDNGGIDTEKSYPYEAIDDSCHFNKGTVGATDRGFTDIPQGDEKKMAEAVATVGPVSVAIDASHESFQFYSEGVYNEPQCDAQNLDHGVLVVGFGTDESGEDYWLVKNSWGTTWGDKGFIKMLRNKENQCGIASASSYPLV
kappaB-Ras
  MAPPIT interaction score: 0.259

B3: Uba5 (protein)
chain: MSHAIDELQAIIADLKTELETEPKSSGGVASNSRLARDRIDRMSAEVVDSNPYSRLMALQRMNIVKDYERIRYKAVAIVGVGGVGSVTADMLTRCGIGKLILFDYDKVELANMNRLFFTPDQAGLSKVAAAAATLSFINPDVEIETHNYNITTVENFDRFLDTISQGGRIAGQPVDLVLSCVDNFEARMAINAACNERNLNWFESGVSENAVSGHIQFIRPGDTACFACAPPLVVAENIDEKTLKREGVCAASLPTTMGITAGFLVQNALKYLLNFGEVSDYLGYNALSDFFPKMTLKPNPQCDDRNCLVRQKEFQARPKPVLIEEKAVSEEPLHATNEWGIELVAEDAPESNTTPAETPVMGEGLRLAYEAPEKSSETSEETVSAATADETSLEDLMAQMKSM
htl
  MAPPIT interaction score: 0.0658

B4: sesB (protein)
chain: MGNISASITSQSKMGKDFDAVGFVKDFAAGGISAAVSKTAVAPIERVKLLLQVQHISKQISPDKQYKGMVDCFIRIPKEQGFSSFWRGNLANVIRYFPTQALNFAFKDKYKQVFLGGVDKNTQFWRYFAGNLASGGAAGATSLCFVYPLDFARTRLAADTGKGGQREFTGLGNCLTKIFKSDGIVGLYRGFGVSVQGIIIYRAAYFGFYDTARGMLPDPKNTPIYISWAIAQVVTTVAGIVSYPFDTVRRRMMMQSGRKATEVIYKNTLHCWATIAKQEGTGAFFKGAFSNILRGTGGAFVLVLYDEIKKVL
hid; MAPPIT configuration: N-C
  MAPPIT interaction score: 0.0222
hid; MAPPIT configuration: N-N
  MAPPIT interaction score: -0.106

B5: Es2 (protein)
chain: MSATTRTPATPGTPGTPGSLAMEVARVQNSALAEFKKPTAMVRHKNKPKILTEEKYIEEMSKIIQRDFFPDLERLRAQNDYLDAESRRDFVQMAEIRERYSLGRISGTGRSTSRRNNAMSPATFETPVSQAKCSNTPLPNSRATDTPFSTDGSEKSDAEGRDTTAKLSLDAFLQKYTSEDNQSFQEIIETAEAKLRQKYAVLYNHEKLSAEQLQRALMLPSIETQFEEPDPLRKIETWNYTNMNSIMYVPDGVEYTEEERVQLAERKQSIQHNATRLPDEAKHREMDTKKLNDEVPQNGAGGATATPKVRGFDLLRSPSPRPGEAFSPIMTWGEIDGTPFRLDGGDTPLRPTQGPSFRINENSRRENIAIALAERVSERMRNQKQMALDTARRNIGSPLIRTNMERLASMSPAAQLLATGKLGIRGTPRLRHTPSPMSGRKRKVTPGVVRSTNTPILGEPKPKQQAKISTPAKNVTIDTGSTLTDDLLKIPTKRRTAADFF
laza
  MAPPIT interaction score: 0.373

B6: TH1 (protein)
chain: MEVEYDDSGWQGRAKGQTNPEETLEDNPQKTIQECLEKFLTPDYIMEPGIFTQLKRYFQSGGSPEEVISMLSENYKAVAQMANLLAEWLILAGVKVTEVQAMVENHLKEMILKSFDPKKADTIFTEEGETPDWLTEMIDHYTWRSLIYRLAEEYPDCLMLNFTIKLISDAGFQSEITSISTAAQQIEVFSRVLKTSIVKFLNNPDDVHGAIQECARMVCHGQHTYVYSQVLIQVLSQEQKGGFNMKRLSQEIIKYALQNNQNVTPITMALNGSAVYPQACQALTSMLTRNTLNPADITVLFRNYSGSDPPPIDLIRNPQFLELLVDALFRSGVKINPEHKPKYMFLLAYASAVIDQPAKKRPMTERMLNKEELKSTIQAIEKAHTICNVDQGSTELIAELQTLYNCIKYPVVGVGVIRWIENVVMEPSYFKLSTDSCPTHLAVLDEVAAVHPTLQQQILFLLIRLFESKQDELEILVQLEMKKMILDRMVNLLTRGCVVPVLRYIKQCCAIEDTDISLIRYFVTEVLETITHPYSPEFVQLFLPMVENEEITGTMRGEGDNDPVSEFIVHCKAHYTTV
jvl; MAPPIT configuration: N-C
  MAPPIT interaction score: 0.00492
jvl; MAPPIT configuration: N-N
  MAPPIT interaction score: -0.0162

B7: fd59A (protein)
chain: MHTSTDPMHTLHDSVSLSPPLIKSSRGGSSIGNGIGCSASSRTAAADAMSMGCDDSDIEPSSMGGSGAAGGNGDGSGSSGGPLVKPPYSYIALITMAILQSPHKKLTLSGICDFIMSRFPYYKDKFPAWQNSIRHNLSLNDCFIKVPREPGNPGKGNFWTLDPLAEDMFDNGSFLRRRKRYKRAPTMQRFSFPAVFGTLSPFWIRKPVPLVPVHFNVPNFNGSREFDVVHNPADVFDSALRADKKFNFFANAEASFYQGSQSGDKFDRLPFMNRGRGADVLDALPHSSGSGGGVGGGSESSRGSKYKSPYAFDVATVASAAGIPGHRDYAERLSAGGGYMDLNVYNDDADTEADAEAEGDDDSCEDKIDVESGNEQEDSHISDSVDSACTNRLDAPPEALIFEASAEASDSSPRRRFDSEPLVLRTSKQSSAKDFRIETLIGHHLHRGGSQEETSD
isoQC
  MAPPIT interaction score: 0.602

B8: MED8 (protein)
chain: MQRDEKLFELTLDTVLQRLNDLKLAVLSMIQKLELEYETINWPTFLDNFAIISSHLTGLTKILAKEQCPPLRNRTVLPLLVSMDRDDTLINITEGRVPVFSHDIVPDYLRTRPDPITEQKMLQNEQKAANLTNDAAMKQVTQYNKVVSHVLDMVSKAREEWEIESSSRTGIQQTSSMADTQLLVAAVGMGKGLKLTNYGPGPGMMVPPSIRAPSPMGGPAMSPGNVQQQLGKAPSAVKTNIKSANQVHPFSR
ix; MAPPIT configuration: N-C
  MAPPIT interaction score: 3.01
ix; MAPPIT configuration: N-N
  MAPPIT interaction score: 2.19

B9: Pdk1 (protein)
chain: MKCKSWSNKINNYVVRKIKSIKINGTQQQLQLPGSGASGIAAAAVITVASDCGENCSSNGTEHQQHFNIATTTATSATEATMPAMAKEKASATVSLGESNFRDINLKDLAVVVEAASRLHHQQNVCGCGAVSSTENNNNSRYGSSKYLTNGHTSPLAAAVASNSSSVATTPHCRMLHNCSLQQYQNDIRQQTEILDMLRQQHQQGYQSQQQQQQPQQQQEQQQQQEQSQQQQQLQNPAPRRSPNDFIFGRYIGEGSYSIVYLAVDIHSRREYAIKVCEKRLILRERKQDYIKREREVMHQMTNVPGFVNLSCTFQDQRSLYFVMTYARKGDMLPYINRVGSFDVACTRHYAAELLLACEHMHRRNVVHRDLKPENILLDEDMHTLIADFGSAKVMTAHERALATEHCSEQRRSNSDEDDEDSDRLENEDEDFYDRDSEELDDGDDEQQQEEMDSPRHRQRRYNRHRKASFVGTAQYVSPEVLQNGPITPAADLWALGCIVYQMIAGLPPFRGSNDYVIFKEILDCAVDFPQGFDKDAEDLVRKLLRVDPRDRLGAQDEFGYYESIRAHPFFAGIDWQTLRQQTPPPIYPYLPGVSQDEDFRSSYTVPGDLEPGLDERQISRLLSAELGVGSSVAMPVKRSTAKNSFDLNDAEKLQRLEQQKTDKWHVFADGEVILKKGFVNKRKGLFARKRMLLLTTGPRLIYIDPVQMIKKGEIPWSPDLRAEYKNFKIFFVHTPNRTYYLDDPEGYAIHWSEAIENMRKLAYGDPSSTSAVSCSSGSSNSLAVISNSSAASSSNSPTVKRSSPVNAPQASTASDNRTLGSTRTGTSPSKKTASK
l(3)neo38
  MAPPIT interaction score: 1.81

B10: pcs (protein)
chain: MSSAEDGELDPQIQIELENLNSATDEINKLEIELEEANSTFRILLNESTRRLKVSSKKLGNCIEKARPYYEALDKAREAQIECQKAAVKFQRANEIHAAAKETVALAEQRFMSNSHEWQFDNAWQEMLNHATQKVMDAETQKADCHAEHQRLTKLFNAAEQKLQQLEDRFRRSINKSRPYFEEKQVCQDQLQTQKNRIQELQQQVAGAKSTYSTALRNLERISEDIHRQRGDFPTPPGPREPGVGAELNSPTSSALPSLPDFQLELEKCDYPSIAGSQMSLGAKTPQAAAETEDEEDACDYDETGAGELRGVVDERDLEALRQKVKILAVRPIEGGDGQQQNDVWEHELKATVDKLDHLMMLKETAKRQQTNRLKSTEQRPDSLGAEALKRHCDVVEVKVTSCATTASLPVTPHHQLNHLAPPTPIKKLQQQLAPLPSVNVSMRELPLLARLSNELLDRSSAAFGGVRKTLRRRSLE
lwr
  MAPPIT interaction score: -0.177

B11: CG3262 (protein)
chain: MERLLINTIWRSYATKLTGSQVKLMARGLPKKQPIIGVQDIIVVASGKGGVGKSTVAVNFACSLAKLGKRVGLLDGDIFGPTIPLLMNVHGEPVVNDKNLMIPPQNYNVKCLSMGMLTPVETSVIWRGPLVMSAIQRLLKGTDWGLLDVLVIDTPPGTGDVHLSLSQHAPITGVILVTTPHTAAVQVTLKGASMYEKLNVPIFGVVENMKYTICQNCNQRLEFFKDSRISSLPRKLISLPLDSRIADSNESGVPVVIKYPDSKYSYLFTQLAEEITQILNEQRCNQNQNNSAH
lola; MAPPIT configuration: N-C
  MAPPIT interaction score: 0.425
lola; MAPPIT configuration: N-N
  MAPPIT interaction score: 0.0633
